{"source": "paper PMC4336329", "about": "(PLoS ONE, 2015)", "note": "In all, about 310,000 compounds went through this assay and about 2,200 (0.71%) showed an effect of 50% or more. Effects have a minus sign here. Only a selection was taken, and strong results are over-represented in it overall.", "data": [{"target": "human ether-à-go-go-related gene (hERG) potassium channel (human, UniProt Q12809)", "sequence (Q12809 whole entry, looked up)": "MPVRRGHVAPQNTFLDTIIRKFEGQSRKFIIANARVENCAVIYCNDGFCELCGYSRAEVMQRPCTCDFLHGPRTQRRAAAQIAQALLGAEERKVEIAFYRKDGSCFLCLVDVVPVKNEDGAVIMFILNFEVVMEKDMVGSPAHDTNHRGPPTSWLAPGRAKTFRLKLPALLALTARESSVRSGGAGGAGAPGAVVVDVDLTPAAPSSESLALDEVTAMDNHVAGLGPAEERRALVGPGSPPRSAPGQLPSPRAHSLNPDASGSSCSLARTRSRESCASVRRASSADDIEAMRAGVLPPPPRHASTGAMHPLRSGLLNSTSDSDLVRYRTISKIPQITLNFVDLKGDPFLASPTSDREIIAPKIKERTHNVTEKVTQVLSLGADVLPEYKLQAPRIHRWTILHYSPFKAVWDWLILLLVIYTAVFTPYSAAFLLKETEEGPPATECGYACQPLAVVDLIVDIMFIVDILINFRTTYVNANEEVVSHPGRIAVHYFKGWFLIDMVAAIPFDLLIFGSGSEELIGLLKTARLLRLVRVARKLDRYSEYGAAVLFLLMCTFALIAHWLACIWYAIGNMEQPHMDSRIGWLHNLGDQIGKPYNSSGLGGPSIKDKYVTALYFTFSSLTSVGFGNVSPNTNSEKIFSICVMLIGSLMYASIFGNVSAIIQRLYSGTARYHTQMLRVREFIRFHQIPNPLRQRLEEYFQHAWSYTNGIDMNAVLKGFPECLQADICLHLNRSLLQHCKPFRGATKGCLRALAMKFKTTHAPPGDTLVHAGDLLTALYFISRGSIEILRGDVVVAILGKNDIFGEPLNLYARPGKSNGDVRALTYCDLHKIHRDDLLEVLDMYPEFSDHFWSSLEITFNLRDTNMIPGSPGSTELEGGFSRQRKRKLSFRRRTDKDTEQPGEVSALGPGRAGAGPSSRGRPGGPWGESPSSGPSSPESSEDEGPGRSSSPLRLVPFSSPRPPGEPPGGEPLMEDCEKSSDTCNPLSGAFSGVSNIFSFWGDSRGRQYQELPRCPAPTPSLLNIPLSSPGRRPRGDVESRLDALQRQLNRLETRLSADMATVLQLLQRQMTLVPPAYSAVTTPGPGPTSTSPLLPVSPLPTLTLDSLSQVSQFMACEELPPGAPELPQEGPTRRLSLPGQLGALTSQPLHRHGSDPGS", "test": "primary screen, population patch clamp on CHO cells stably expressing hERG; higher = less effect of the substance", "procedure": "Briefly, Chinese hamster ovary (CHO) cells stably expressing the hERG channel were dislodged from tissue culture flasks and dispensed into PPC plates. […] During the recording, background leak currents were estimated by a 100 ms step to -80 mV from an initial holding potential of -70 mV and subtracted from the subsequent current measurement. The campaign was conducted in two phases using slight differences in recording protocol. In the first phase, the initial voltage pulse used a 100 ms step to -30 mV from a holding potential of -70 mV, a 2 s conditioning step to +25 mV, and a 2 s test step to -30 mV. During the second phase of the screen, the potential during the conditioning step was raised to +45 mV. In both phases of the campaign, a secondary voltage pulse was applied using the same parameters as the second phase initial pulse. The initial and secondary pulses were applied in the absence of compound, and upon application of 1 μM and 10 μM test concentrations. Small molecule effects on hERG current density were quantified by […].", "units": {"hERG current change (%, negative = inhibition) at 1uM": "%"}, "values": [{"smiles": "CN1CCN(C(c2ccc(C(F)(F)F)cc2)c2ccc3cccnc3c2O)CC1", "note": "(stereo not shown)", "hERG current change (%, negative = inhibition) at 1uM": 7.36}, {"smiles": "COc1ccc2oc3cc(C)[n+]([O-])c(-c4ccc(Br)cc4)c3c2c1", "hERG current change (%, negative = inhibition) at 1uM": 4.46}, {"smiles": "CC(C)N(CC#CC(O)(c1ccccc1)c1ccccc1)C(C)C", "hERG current change (%, negative = inhibition) at 1uM": -38.1}, {"smiles": "CCN(c1ccccc1)S(=O)(=O)c1ccc2ccccc2c1", "hERG current change (%, negative = inhibition) at 1uM": 14.6}, {"smiles": "CC(=O)C1=C(NC(=O)c2ccc(F)cc2)CC2C1C2(C)C", "note": "(stereo not shown)", "hERG current change (%, negative = inhibition) at 1uM": 9.7}, {"smiles": "O=C(Cc1cccc(NC(=O)C2CCCN(C(=O)C3CCC3)C2)c1)Nc1cccc(C(=O)N2CCCC2)c1", "note": "(stereo not shown)", "hERG current change (%, negative = inhibition) at 1uM": 9.32}, {"smiles": "Cc1ccc(/C=C(\\NC(=O)c2ccc(C)cc2)C(=O)NCCCn2ccnc2)cc1", "hERG current change (%, negative = inhibition) at 1uM": -87}, {"smiles": "COc1cc(S(=O)(=O)N2CCN(C(=O)c3ccco3)CC2)ccc1Cl", "hERG current change (%, negative = inhibition) at 1uM": 8.83}, {"smiles": "O=C(c1cccc(C(F)(F)F)c1)C1CCCN(Cc2ncc[nH]2)C1", "note": "(stereo not shown)", "hERG current change (%, negative = inhibition) at 1uM": 11.1}, {"smiles": "O=C(O)CCCN1C(=O)NC2NC(=O)NC21", "note": "(stereo not shown)", "hERG current change (%, negative = inhibition) at 1uM": 10.2}, {"smiles": "CCCNc1c(NS(=O)(=O)c2ccc(OC)c(OC)c2)c(=O)oc2ccccc12", "hERG current change (%, negative = inhibition) at 1uM": -77.2}, {"smiles": "COc1ccc(Cl)cc1NC(=O)CSc1nnc(Cc2cccn2C)n1-c1ccc(F)cc1", "hERG current change (%, negative = inhibition) at 1uM": 2.71}, {"smiles": "N#Cc1ccc(OCc2cccc(S(=O)(=O)N3CCOCC3)c2)cc1", "hERG current change (%, negative = inhibition) at 1uM": -57.3}, {"smiles": "COc1ccc2[nH]c(=O)c(C(c3nnnn3C3CCCC3)N(C)C3CCCCC3)cc2c1", "note": "(stereo not shown)", "hERG current change (%, negative = inhibition) at 1uM": -3.8}, {"smiles": "Cc1ccc(C(=O)N/C(=C/c2ccc(-c3cccc([N+](=O)[O-])c3)o2)C(=O)NC(C)(C)C)cc1", "hERG current change (%, negative = inhibition) at 1uM": -0.682}, {"smiles": "CC1CCc2nc(NC(=O)Cc3cccs3)sc2C1", "note": "(stereo not shown)", "hERG current change (%, negative = inhibition) at 1uM": 12.7}, {"smiles": "CC(C)c1csc(CN2CCN(Cc3ccc(F)cc3)C(CCO)C2)n1", "note": "(stereo not shown)", "hERG current change (%, negative = inhibition) at 1uM": -4.26}, {"smiles": "CCOC(=O)C1(C)/C(=N/Nc2ccccc2)C(=O)C(=O)N1c1ccccc1", "note": "(stereo not shown)", "hERG current change (%, negative = inhibition) at 1uM": -3.13}, {"smiles": "CCN(CC1CCCN(CCc2cccc(OC)c2)C1)C(=O)c1ccoc1C", "note": "(stereo not shown)", "hERG current change (%, negative = inhibition) at 1uM": -27.8}, {"smiles": "Cc1oc(-c2ccc(Cl)cc2)nc1CN1CCCC(C(=O)NCc2cccnc2)C1", "note": "(stereo not shown)", "hERG current change (%, negative = inhibition) at 1uM": -43.6}, {"smiles": "O=C(CN1CCN(C(C(=O)Nc2ccc(F)cc2)c2ccccc2)CC1)NC1CC1", "note": "(stereo not shown)", "hERG current change (%, negative = inhibition) at 1uM": -2.24}, {"smiles": "C[C@@H]1CC[C@@]2(O[C@@H](CCO)C[C@@H](O)[C@@H]2O)O1", "hERG current change (%, negative = inhibition) at 1uM": 20.7}, {"smiles": "CN(CC(=O)Nc1ccccc1C(F)(F)F)C(=O)COc1ncnc2sccc12", "hERG current change (%, negative = inhibition) at 1uM": 6.31}, {"smiles": "Cc1cc(N2CCCC2)nc2ccc(NC(=S)NCCCOC(C)C)cc12", "hERG current change (%, negative = inhibition) at 1uM": -78.6}, {"smiles": "CC1CN(C(=O)c2c(Br)cnn2C)CC(C)O1", "note": "(stereo not shown)", "hERG current change (%, negative = inhibition) at 1uM": 4.32}, {"smiles": "CCCCNC(=O)C1CCC(CNS(=O)(=O)c2c(C)cc(C)cc2C)CC1", "note": "(stereo not shown)", "hERG current change (%, negative = inhibition) at 1uM": -13.4}, {"smiles": "COc1ccc(/C=C(/NC(=O)c2ccc(C)cc2)C(=O)NCc2ccncc2)cc1", "hERG current change (%, negative = inhibition) at 1uM": -21.3}, {"smiles": "COc1ccc(N(CC(=O)NC2CC3CCC2C3)S(=O)(=O)c2ccc(C)c([N+](=O)[O-])c2)cc1", "note": "(stereo not shown)", "hERG current change (%, negative = inhibition) at 1uM": 10.2}, {"smiles": "O=C1Nc2c(c(=O)[nH]c(=O)n2Cc2ccccc2)C1(NS(=O)(=O)c1ccccc1)C(F)(F)F", "note": "(stereo not shown)", "hERG current change (%, negative = inhibition) at 1uM": 14.5}, {"smiles": "Cc1cc(C)n(-c2cc(N3CCN(C(=O)c4ccc(C(C)(C)C)cc4)CC3)ccc2[N+](=O)[O-])n1", "hERG current change (%, negative = inhibition) at 1uM": 3.39}, {"smiles": "CC(C)CN(C(=O)CSc1nnc2ccccn12)C1CCS(=O)(=O)C1", "note": "(stereo not shown)", "hERG current change (%, negative = inhibition) at 1uM": 8.69}, {"smiles": "N#Cc1ccc(OCC(=O)N2CCN(S(=O)(=O)c3ccc(Cl)s3)CC2)cc1", "hERG current change (%, negative = inhibition) at 1uM": -22.7}, {"smiles": "Cc1cc([N+](=O)[O-])nn1CC(=O)NNC(=S)Nc1ccc([N+](=O)[O-])cc1", "hERG current change (%, negative = inhibition) at 1uM": 11.8}, {"smiles": "CC(C)c1ccc(N(CC(=O)N2CCN(Cc3ccccc3)CC2)S(C)(=O)=O)cc1", "hERG current change (%, negative = inhibition) at 1uM": 7.12}, {"smiles": "Cc1ccccc1N(C(=O)Cc1cccs1)C(C(=O)NC1CCCCC1)c1cn(C)nc1C", "note": "(stereo not shown)", "hERG current change (%, negative = inhibition) at 1uM": -0.242}, {"smiles": "COc1ccc2nc(SCC(=O)Nc3ccc(S(=O)(=O)N4CCCC4)cc3)c(C#N)cc2c1", "hERG current change (%, negative = inhibition) at 1uM": -3.01}, {"smiles": "COc1ccc(NC(=O)NC2(C(=O)N3CCCC(C)C3)CCCCC2)cc1", "note": "(stereo not shown)", "hERG current change (%, negative = inhibition) at 1uM": 14.1}, {"smiles": "Cc1[nH]n(-c2ccc([N+](=O)[O-])cc2)c(=O)c1C=NCCN1CCN(C(=O)c2ccc(F)cc2)CC1", "hERG current change (%, negative = inhibition) at 1uM": -81.7}, {"smiles": "O=C(NCCN1CCOCC1)/C(=C\\c1ccc(Br)cc1)NC(=O)c1cccs1", "hERG current change (%, negative = inhibition) at 1uM": -54}, {"smiles": "CC(C)CN(C(=O)COC(=O)c1cnc(Cl)c(Cl)c1)c1c(N)n(Cc2ccccc2)c(=O)[nH]c1=O", "hERG current change (%, negative = inhibition) at 1uM": 8.68}, {"smiles": "Cc1ccccc1CN1CCC(n2nccc2NC(=O)CCCc2ccccc2)CC1", "hERG current change (%, negative = inhibition) at 1uM": 7.05}, {"smiles": "COc1ccc(CC(O)CC2c3c(cc4c(c3OC)OCO4)CCN2C)cc1.Cl", "note": "(stereo not shown)", "hERG current change (%, negative = inhibition) at 1uM": -51.8}, {"smiles": "CC[N+](CC)(CC)CC(=O)Nc1ccc(SC(F)F)cc1.[Cl-]", "hERG current change (%, negative = inhibition) at 1uM": 27.1}, {"smiles": "CC(C)n1c(N2CCN(C(=O)c3cccs3)CC2)nc2ccccc21", "hERG current change (%, negative = inhibition) at 1uM": -26.9}, {"smiles": "O=C(NCCCN1CCN(c2ccccc2F)CC1)Nc1ccccc1[N+](=O)[O-]", "hERG current change (%, negative = inhibition) at 1uM": -51.1}, {"smiles": "CCS(=O)(=O)N1Cc2ccccc2CC1C(=O)Nc1ncc(C)s1", "note": "(stereo not shown)", "hERG current change (%, negative = inhibition) at 1uM": 7.83}, {"smiles": "O=C(Nc1ccncc1)c1ccc(F)cc1", "hERG current change (%, negative = inhibition) at 1uM": 7.66}, {"smiles": "CCOC(=O)C1(CCOc2ccccc2)CCN(Cc2cccc3c2OCO3)CC1", "hERG current change (%, negative = inhibition) at 1uM": -7.1}, {"smiles": "CCN1CCN(CCC(=O)Nc2cccc(C)c2)CC1.Cl", "hERG current change (%, negative = inhibition) at 1uM": 9.56}, {"smiles": "C#CCOCCOCCOCCNc1nc(N2CCN(C(=O)[C@H](Cc3ccc(O)cc3)n3cc([C@@H](N)C(C)CC)nn3)CC2)nc(N2CCN(C(=O)[C@H](CCCCN)n3cc([C@@H](N)CO)nn3)CC2)n1.Cl", "note": "(stereo partly shown)", "hERG current change (%, negative = inhibition) at 1uM": 12.4}, {"smiles": "Cc1ccccc1OCC(O)CN1CCN(c2ccc(Cl)cc2)CC1", "note": "(stereo not shown)", "hERG current change (%, negative = inhibition) at 1uM": -58.2}, {"smiles": "Cc1ccc(/C(O)=C2\\C(=O)C(=O)N(CCN(C)C)C2c2ccccc2F)cc1", "note": "(stereo not shown)", "hERG current change (%, negative = inhibition) at 1uM": -6.65}, {"smiles": "Cc1ccc(S(=O)(=O)NC2CCC(C(=O)O)CC2)cc1", "note": "(stereo not shown)", "hERG current change (%, negative = inhibition) at 1uM": 9.17}, {"smiles": "CCOc1nc(C)cc(C)c1S(=O)(=O)c1ccc(Cl)cc1", "hERG current change (%, negative = inhibition) at 1uM": 9.36}, {"smiles": "COc1cccc(C(=O)NCCS(=O)(=O)N2CCC(C)CC2)c1", "hERG current change (%, negative = inhibition) at 1uM": 3.89}]}]}
